Common to all, as to assay: DAPPL (digital affinity profiling via proximity ligation, sequencing); 10 mM Tris-HCl pH 7.5, 50 mM NaCl, 1 mM DTT, 4% glycerol, room temperature, 30 min; GST-TFs on glutathione beads, 16-mer random dsDNA library, 0.1% formaldehyde crosslink after washing; high values mean tight binding
Assay [1] addresses T1, FLI1 (Homo sapiens, UniProt Q01543 1-452).
T1 sequence: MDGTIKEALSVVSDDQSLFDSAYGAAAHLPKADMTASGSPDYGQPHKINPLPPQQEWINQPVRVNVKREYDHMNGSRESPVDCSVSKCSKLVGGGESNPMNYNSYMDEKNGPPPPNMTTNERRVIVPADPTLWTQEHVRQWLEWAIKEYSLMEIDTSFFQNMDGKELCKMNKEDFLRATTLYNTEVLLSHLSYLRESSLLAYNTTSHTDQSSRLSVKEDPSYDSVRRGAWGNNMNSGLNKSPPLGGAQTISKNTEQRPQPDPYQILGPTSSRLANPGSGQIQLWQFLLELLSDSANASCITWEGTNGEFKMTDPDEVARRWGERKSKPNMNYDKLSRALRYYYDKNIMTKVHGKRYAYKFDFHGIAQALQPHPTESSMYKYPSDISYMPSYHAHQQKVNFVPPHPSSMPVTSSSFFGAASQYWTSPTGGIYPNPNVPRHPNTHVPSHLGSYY
The settings on record: protein: recombinant; tags: N-terminal GST; dsDNA, one strand shown. The essentials: (§1)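 Each value of binding signal is a hexamer's read frequency for a factor divided by the same hexamer's frequency in the tag-only sample. Barcoded, bead-captured GST fusions of human transcription factors made in yeast were pooled with that sample and incubated with 200 nmole of a random double-stranded 16-mer DNA library in Tris/NaCl/DTT/glycerol buffer at room temperature for 30 min. Washing, 0.1% formaldehyde crosslinking, proximity ligation, PCR and Illumina NextSeq500 sequencing followed.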

Assay [2] concerns the target T2, ELK1 (Homo sapiens, UniProt P19419 1-428).
T2 sequence: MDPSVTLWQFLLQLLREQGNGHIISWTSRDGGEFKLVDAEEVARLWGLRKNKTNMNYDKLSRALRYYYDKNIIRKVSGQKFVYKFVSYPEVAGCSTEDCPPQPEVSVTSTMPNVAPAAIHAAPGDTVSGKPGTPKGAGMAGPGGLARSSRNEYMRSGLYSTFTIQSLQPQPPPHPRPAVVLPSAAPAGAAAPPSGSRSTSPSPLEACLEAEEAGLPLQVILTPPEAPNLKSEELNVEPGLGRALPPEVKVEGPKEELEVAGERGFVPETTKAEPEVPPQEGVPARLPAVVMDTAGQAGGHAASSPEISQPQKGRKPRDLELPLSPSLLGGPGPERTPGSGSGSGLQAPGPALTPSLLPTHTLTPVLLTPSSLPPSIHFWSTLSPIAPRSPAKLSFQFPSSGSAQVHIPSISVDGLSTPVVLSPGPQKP
Particulars: protein: recombinant; tags: N-terminal GST; dsDNA, one strand shown. The essentials: as §1

In assay [3] the target is T3, ERG (Homo sapiens, UniProt P11308 1-479).
T3 sequence: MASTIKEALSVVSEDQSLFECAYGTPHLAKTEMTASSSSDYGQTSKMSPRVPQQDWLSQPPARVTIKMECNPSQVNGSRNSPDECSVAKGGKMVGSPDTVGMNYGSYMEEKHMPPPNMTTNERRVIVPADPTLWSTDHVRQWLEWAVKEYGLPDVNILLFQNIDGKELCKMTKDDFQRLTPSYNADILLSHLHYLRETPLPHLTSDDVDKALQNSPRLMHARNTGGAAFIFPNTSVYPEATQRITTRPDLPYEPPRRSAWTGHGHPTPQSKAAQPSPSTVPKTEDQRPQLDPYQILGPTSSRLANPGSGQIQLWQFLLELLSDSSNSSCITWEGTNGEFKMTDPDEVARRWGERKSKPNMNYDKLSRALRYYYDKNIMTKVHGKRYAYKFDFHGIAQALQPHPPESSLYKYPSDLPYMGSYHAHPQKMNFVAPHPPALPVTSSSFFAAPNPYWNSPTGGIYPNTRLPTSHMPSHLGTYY
Particulars: protein: recombinant; tags: N-terminal GST; dsDNA, one strand shown. In short, it runs like this:
as §1

Assay [4] deals with ELF1 (Homo sapiens, UniProt P32519 1-619). The settings on record: protein: recombinant; tags: N-terminal GST; dsDNA, one strand shown. The essentials: as §1
Chain of ELF1 (P32519 whole entry): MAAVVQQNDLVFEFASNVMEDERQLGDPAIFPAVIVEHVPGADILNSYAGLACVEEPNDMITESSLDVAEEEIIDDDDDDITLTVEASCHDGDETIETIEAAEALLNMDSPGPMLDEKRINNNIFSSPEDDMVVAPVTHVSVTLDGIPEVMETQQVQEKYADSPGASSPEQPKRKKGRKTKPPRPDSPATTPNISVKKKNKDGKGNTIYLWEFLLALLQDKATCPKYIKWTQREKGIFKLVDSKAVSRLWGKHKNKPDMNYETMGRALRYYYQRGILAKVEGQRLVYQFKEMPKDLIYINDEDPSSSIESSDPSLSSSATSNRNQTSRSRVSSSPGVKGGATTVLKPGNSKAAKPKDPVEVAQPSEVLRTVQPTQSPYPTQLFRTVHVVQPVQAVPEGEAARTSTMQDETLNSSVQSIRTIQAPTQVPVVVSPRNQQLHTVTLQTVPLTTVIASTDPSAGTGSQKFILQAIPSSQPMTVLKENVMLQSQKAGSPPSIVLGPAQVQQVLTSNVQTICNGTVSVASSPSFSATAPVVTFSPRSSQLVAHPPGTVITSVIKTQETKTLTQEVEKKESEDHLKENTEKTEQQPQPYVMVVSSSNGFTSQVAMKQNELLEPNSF
For assay [5], the target named is T4, EHF (Homo sapiens, UniProt Q9NZC4 1-300).
T4 sequence: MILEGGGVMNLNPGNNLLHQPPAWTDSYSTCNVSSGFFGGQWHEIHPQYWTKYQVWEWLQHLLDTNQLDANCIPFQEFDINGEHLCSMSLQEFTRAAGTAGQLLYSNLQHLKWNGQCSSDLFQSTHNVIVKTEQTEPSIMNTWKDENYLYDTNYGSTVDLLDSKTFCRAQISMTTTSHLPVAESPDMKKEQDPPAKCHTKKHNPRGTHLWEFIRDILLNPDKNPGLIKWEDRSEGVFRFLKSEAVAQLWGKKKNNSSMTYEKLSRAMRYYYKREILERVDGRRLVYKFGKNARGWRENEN
The settings on record: protein: recombinant; tags: N-terminal GST; dsDNA, one strand shown. In short, it runs like this:
as §1

Assay [6] addresses SPI1 (Homo sapiens, UniProt P17947 1-270). The settings on record: protein: recombinant; tags: N-terminal GST; dsDNA, one strand shown. In short, it runs like this: as §1
The target in assay [7] is SPIB (Homo sapiens, UniProt Q01892 1-262). Particulars: protein: recombinant; tags: N-terminal GST; dsDNA, one strand shown. In short, it runs like this: as §1
Chain of SPIB (Q01892 whole entry): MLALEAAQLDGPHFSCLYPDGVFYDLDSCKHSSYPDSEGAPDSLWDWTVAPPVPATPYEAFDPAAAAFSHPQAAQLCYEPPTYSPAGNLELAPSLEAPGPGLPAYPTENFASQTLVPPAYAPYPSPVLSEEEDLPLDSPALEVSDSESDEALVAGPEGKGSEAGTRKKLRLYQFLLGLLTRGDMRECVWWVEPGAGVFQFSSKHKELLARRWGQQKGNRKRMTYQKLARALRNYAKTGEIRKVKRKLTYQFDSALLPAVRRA
Assay [8] addresses T5, ELK3 (Homo sapiens, UniProt P41970 1-407).
T5 sequence: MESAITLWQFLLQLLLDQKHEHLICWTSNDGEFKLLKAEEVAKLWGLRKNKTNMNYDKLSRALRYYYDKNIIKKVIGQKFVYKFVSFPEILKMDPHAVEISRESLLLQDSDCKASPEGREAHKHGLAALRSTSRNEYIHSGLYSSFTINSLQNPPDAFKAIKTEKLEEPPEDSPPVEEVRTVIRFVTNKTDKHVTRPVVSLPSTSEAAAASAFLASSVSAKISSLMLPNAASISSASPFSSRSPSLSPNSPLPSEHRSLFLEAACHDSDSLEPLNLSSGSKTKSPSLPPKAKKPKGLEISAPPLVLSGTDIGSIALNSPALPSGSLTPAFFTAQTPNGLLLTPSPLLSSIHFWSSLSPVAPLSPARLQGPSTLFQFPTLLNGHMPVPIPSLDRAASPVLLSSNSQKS
The settings on record: protein: recombinant; tags: N-terminal GST; dsDNA, one strand shown. In short, it runs like this: as §1

For assay [9], the target named is T6, FEV (Homo sapiens, UniProt Q99581 1-238).
T6 sequence: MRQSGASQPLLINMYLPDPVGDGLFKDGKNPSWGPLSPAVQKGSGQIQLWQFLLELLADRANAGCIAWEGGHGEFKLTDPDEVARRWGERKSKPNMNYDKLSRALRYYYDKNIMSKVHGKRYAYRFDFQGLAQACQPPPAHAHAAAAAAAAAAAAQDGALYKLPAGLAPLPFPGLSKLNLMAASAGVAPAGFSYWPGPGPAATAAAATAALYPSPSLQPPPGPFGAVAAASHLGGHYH
The settings on record: protein: recombinant; tags: N-terminal GST; dsDNA, one strand shown. The essentials: as §1

For assay [10], the target named is ETV5 (Homo sapiens, UniProt P41161 1-510). The settings on record: protein: recombinant; tags: N-terminal GST; dsDNA, one strand shown. In short, it runs like this: as §1
Chain of ETV5 (P41161 whole entry): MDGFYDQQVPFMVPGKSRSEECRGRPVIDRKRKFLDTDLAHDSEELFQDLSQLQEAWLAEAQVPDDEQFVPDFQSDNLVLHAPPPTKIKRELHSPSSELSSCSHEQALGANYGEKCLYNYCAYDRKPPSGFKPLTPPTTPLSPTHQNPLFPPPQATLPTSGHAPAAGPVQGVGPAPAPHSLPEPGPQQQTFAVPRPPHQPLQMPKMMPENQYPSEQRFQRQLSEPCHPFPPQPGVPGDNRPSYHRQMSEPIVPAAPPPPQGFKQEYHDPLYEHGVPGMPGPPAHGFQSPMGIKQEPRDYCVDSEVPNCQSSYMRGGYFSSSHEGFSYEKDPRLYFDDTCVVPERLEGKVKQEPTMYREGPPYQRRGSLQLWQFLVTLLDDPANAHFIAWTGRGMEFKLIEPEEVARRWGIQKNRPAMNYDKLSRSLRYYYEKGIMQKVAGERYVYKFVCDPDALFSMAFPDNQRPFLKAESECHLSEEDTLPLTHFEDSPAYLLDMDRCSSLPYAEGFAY
For assay [11], the target named is HSF1 (Homo sapiens, UniProt Q00613 1-529). The settings on record: protein: recombinant; tags: N-terminal GST; chain copies: 3; dsDNA, one strand shown. In short, it runs like this: as §1
Chain of HSF1 (Q00613 whole entry): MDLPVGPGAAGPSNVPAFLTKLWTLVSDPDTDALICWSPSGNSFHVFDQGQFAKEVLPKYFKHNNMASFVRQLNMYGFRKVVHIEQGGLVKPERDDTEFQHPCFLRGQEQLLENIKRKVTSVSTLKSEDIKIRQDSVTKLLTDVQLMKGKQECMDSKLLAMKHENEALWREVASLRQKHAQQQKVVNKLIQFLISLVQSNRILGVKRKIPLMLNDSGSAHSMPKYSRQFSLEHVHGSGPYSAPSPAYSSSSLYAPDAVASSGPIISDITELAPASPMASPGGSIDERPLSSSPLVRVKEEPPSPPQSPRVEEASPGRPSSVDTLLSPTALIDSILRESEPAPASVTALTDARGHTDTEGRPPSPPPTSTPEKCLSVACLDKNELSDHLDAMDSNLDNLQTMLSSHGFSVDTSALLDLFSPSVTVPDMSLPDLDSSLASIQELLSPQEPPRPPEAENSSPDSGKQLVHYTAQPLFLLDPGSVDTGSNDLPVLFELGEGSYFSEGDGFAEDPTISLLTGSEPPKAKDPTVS
The target in assay [12] is ELF4 (Homo sapiens, UniProt Q99607 1-663). The settings on record: protein: recombinant; tags: N-terminal GST; dsDNA, one strand shown. In short, it runs like this:
as §1

Assay [13] deals with T7, ELK4 (Homo sapiens, UniProt P28324-2 1-405).
T7 sequence: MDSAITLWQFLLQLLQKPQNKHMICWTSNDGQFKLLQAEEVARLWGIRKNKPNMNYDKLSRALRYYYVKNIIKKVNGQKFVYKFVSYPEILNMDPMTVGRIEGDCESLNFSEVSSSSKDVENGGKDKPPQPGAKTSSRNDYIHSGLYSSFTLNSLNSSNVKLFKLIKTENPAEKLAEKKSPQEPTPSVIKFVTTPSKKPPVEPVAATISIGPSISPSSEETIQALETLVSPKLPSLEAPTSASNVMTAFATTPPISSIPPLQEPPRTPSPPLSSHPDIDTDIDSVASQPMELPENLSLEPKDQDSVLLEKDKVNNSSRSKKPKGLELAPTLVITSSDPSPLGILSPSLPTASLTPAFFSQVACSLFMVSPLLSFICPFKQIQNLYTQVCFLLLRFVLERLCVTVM
The settings on record: protein: recombinant; tags: N-terminal GST; dsDNA, one strand shown. The essentials:
as §1

In assay [14] the target is T8, ETV2 (Homo sapiens, UniProt O00321 1-342).
T8 sequence: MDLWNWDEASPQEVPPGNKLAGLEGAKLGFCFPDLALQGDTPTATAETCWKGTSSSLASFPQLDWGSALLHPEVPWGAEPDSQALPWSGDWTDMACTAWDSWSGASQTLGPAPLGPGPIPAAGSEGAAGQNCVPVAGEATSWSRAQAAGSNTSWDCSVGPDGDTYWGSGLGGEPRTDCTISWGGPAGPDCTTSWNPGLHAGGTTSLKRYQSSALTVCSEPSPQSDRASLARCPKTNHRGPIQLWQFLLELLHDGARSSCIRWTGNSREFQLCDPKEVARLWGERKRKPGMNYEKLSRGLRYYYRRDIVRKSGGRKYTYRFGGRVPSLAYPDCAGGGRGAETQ
The settings on record: protein: recombinant; tags: N-terminal GST; dsDNA, one strand shown. The essentials: as §1

The target in assay [15] is T9, ELF3 (Homo sapiens, UniProt P78545 1-371).
T9 sequence: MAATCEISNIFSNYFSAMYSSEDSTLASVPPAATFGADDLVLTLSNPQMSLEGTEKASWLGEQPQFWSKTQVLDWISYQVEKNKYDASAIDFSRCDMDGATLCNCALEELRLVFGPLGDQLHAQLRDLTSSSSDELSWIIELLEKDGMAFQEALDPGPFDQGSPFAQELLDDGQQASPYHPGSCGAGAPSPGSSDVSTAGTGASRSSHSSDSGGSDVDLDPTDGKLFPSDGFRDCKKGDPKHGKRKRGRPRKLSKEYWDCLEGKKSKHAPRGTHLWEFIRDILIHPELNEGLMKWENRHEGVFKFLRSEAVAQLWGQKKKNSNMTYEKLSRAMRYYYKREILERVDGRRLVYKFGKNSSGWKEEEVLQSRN
Particulars: protein: recombinant; tags: N-terminal GST; dsDNA, one strand shown. The essentials:
as §1

Assay [16] addresses CRX (Homo sapiens, UniProt O43186 1-299). The settings on record: protein: recombinant; tags: N-terminal GST; dsDNA, one strand shown. In short, it runs like this: as §1
For assay [17], the target named is ETV1 (Homo sapiens, UniProt P50549 1-477). Particulars: protein: recombinant; tags: N-terminal GST; dsDNA, one strand shown. The essentials:
as §1

Chain of ETV1 (P50549 whole entry): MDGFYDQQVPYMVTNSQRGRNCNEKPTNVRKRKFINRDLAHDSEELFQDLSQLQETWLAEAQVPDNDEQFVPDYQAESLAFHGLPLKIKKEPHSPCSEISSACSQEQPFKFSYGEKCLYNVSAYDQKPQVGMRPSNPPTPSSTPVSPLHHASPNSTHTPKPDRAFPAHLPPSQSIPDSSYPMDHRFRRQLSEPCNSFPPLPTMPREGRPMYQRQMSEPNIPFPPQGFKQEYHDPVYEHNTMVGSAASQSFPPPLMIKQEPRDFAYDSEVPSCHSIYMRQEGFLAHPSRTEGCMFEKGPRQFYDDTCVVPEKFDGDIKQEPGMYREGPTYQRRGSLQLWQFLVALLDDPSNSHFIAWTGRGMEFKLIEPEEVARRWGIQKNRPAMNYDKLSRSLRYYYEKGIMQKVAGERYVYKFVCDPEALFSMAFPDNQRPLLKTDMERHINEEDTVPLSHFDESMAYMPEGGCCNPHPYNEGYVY
Chain of CRX (O43186 whole entry): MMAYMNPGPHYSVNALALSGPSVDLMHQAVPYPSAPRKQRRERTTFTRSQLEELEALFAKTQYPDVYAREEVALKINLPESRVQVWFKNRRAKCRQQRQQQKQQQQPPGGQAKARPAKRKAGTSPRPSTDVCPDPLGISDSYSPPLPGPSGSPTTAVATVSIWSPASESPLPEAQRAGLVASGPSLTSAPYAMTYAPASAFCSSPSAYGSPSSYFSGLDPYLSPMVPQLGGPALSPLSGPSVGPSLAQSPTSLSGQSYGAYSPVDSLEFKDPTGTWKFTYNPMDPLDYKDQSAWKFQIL
Chain of ELF4 (Q99607 whole entry): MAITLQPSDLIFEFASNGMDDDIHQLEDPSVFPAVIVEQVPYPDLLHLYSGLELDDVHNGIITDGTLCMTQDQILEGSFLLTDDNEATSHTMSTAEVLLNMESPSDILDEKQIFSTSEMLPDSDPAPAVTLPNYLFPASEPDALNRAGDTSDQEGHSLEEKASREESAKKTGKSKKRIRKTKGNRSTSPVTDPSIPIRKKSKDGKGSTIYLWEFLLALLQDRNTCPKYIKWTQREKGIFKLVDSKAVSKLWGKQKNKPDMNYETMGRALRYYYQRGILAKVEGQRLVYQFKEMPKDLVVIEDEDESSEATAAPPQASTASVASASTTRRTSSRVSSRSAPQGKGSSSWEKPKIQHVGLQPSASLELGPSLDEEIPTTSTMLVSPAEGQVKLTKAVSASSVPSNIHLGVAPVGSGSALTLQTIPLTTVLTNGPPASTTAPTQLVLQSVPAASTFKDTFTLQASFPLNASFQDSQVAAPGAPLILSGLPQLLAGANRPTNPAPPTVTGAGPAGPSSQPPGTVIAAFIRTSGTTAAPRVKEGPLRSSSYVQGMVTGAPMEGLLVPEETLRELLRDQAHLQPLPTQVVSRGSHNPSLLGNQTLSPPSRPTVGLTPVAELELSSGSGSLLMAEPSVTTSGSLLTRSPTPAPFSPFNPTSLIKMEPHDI

Consider CAGATT, for which the binding signal in assay [1] was 1.07 fold enrichment (6-mer frequency, TF over GST control); in [2], 1.05 fold enrichment (6-mer frequency, TF over GST control); in [3], 1.06 fold enrichment (6-mer frequency, TF over GST control); in assay [4], 1 fold enrichment (6-mer frequency, TF over GST control); in assay [5], 1.01 fold enrichment (6-mer frequency, TF over GST control); in assay [6], 1.03 fold enrichment (6-mer frequency, TF over GST control). For the same sequence, the binding signal was 1.02 fold enrichment (6-mer frequency, TF over GST control) in [7]; 1.12 fold enrichment (6-mer frequency, TF over GST control) in assay [8]; 1 fold enrichment (6-mer frequency, TF over GST control) in assay [9]; 1 fold enrichment (6-mer frequency, TF over GST control) in assay [10]; 1.75 fold enrichment (6-mer frequency, TF over GST control) in [11]; 1.06 fold enrichment (6-mer frequency, TF over GST control) in assay [12]. Moreover, the binding signal in assay [13] is 1.01 fold enrichment (6-mer frequency, TF over GST control); in assay [14], 1.02 fold enrichment (6-mer frequency, TF over GST control); in [15] it was 1.06 fold enrichment (6-mer frequency, TF over GST control); in assay [16] it was 2.1 fold enrichment (6-mer frequency, TF over GST control); in [17] it was 1.03 fold enrichment (6-mer frequency, TF over GST control).

The record behind these values is publication PMC7862700, “An all-to-all approach to the identification of sequence-specific readers for epigenetic DNA modifications on cytosine”.
